Assay results: PubChem BioAssay AID802 (Columbia University Molecular Screening Center, 2007)
The campaign covered roughly 95,000 compounds. About 460 (0.48%) were called active. Many of the other results were omitted from the sample, so actives are more common in it than they were. A number with no mark means an inactive call.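 The calls were made as follows: active = inhibition above the batch mean plus 3 SD, with images confirmed as a hit by eye (cut at about 37% in these data); inconclusive = inhibition above that limit but hit not confirmed in images; inactive = inhibition not above that limit.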

Assay: blockers of endothelial VCAM-1 upregulation by TNFa – imaging, HUVEC, TNFa stimulus, immunofluorescence, primary screen (AID 802);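 also: 0% = TNF-stimulated DMSO wells and 100% = unstimulated control wells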
Details: HUVEC TNFa-induced VCAM-1 immunofluorescence, high-content imaging; at 2 µM; active compounds read high

SMILES	inhibition
CC(C)NC(=O)CSc1nnc(COc2ccccc2Cl)o1	6.7%
O=C(Nc1ccccc1)c1ccc2nsnc2c1	-11.1%
Cc1ccc(NC(=S)Nc2ncccc2C)c(C)c1	2.5%
CC(=O)Nc1ccccc1OC(=O)N1CCOCC1	-16.3%
O=C1CSC(c2cccc(F)c2)N1c1ccc(O)cc1 (stereo not given)	-1.8%
CC(C)=CC(=O)Nc1nnc(-c2ccc(F)cc2)s1	6.5%
Cc1ccccc1N1CCN(CCCOc2ccc3c(C)cc(=O)oc3c2)CC1	-7.7%
CSc1nc2nc3c(c(=O)n2[nH]1)CCC3	7.1%
C=CCOC(=O)C1=C(C)NC(C)=C(C(=O)OCC=C)C1c1cccs1	3.8%
CCN(CC)CCn1c(=S)[nH]c2ncccc2c1=O	11%
Cc1cc(C)n(-c2nnc(C)n2NC(=O)c2cccc(Cl)c2)n1	-8.8%
COc1ccc(OC)c(/C=N/NC(=O)CSc2nnc(C)n2-c2ccccc2)c1	0.9%
Cc1ccccc1CS(=O)(=O)CC1(O)CCN(C(=O)c2cccc(C(F)(F)F)c2)CC1	-2%
COc1cccc(CNc2nc3nc4c(c(=O)n3[nH]2)CCC4)c1	15.2%
COc1ccc(CC(=O)Nc2ccc(-c3nnc(-c4ccc(C)cc4)o3)cc2)cc1	-1.2%
Cc1ccc(/C=N/NC(=O)c2sccc2OCc2ccc(F)cc2)cc1	4%
COc1cccc(NC(=O)Cc2ccc(C)cc2)c1	3.7%
O=C(c1ccc(Cl)cc1)c1cnc(Nc2ccccc2)s1	4.4%
COc1ccc(CN(C(=O)CSc2nnc(-c3ccc(OC)c(OC)c3)o2)c2ccc(F)cc2)cc1	17.6%
CC(C)c1nc(N2CCOCC2)c(C#N)c2c1COC(C)(C)C2	-40.7%
CC(C)(C)OC(=O)c1c(N)n(CCCN2CCCC2=O)c2nc3ccccc3nc12	-22.1%
Cc1c(NC(=O)/C=C/C(=O)O)cccc1[N+](=O)[O-]	3.3%
Cc1cc(C(F)F)n2nc(C(=O)Nc3ccc(S(=O)(=O)NC45CC6CC(CC(C6)C4)C5)cc3)nc2n1	5.2%
COc1cc(CC(=O)NCc2cccs2)cc(OC)c1OC	4.1%

SMILES	inhibition
Cc1ccc(-n2nc3ccc(NC(=O)/C=C/c4ccco4)cc3n2)cc1C	46.8% (active)
O=C1Cc2ccccc2Sc2ccc(Cl)cc21	10%
CC(=O)Nc1ccc(N2C(=O)CCC2=O)cc1C	8.8%
CC(CNC(=O)c1ccc(Br)o1)NC(=O)c1ccc(Br)o1 (stereo not given)	-12.4%
CCOC(=O)N1CCN(C(=O)CSc2ccc(Cl)cc2)CC1	-18.1%
CCOC(=O)N1CCN(C(=O)COc2ccc(Br)cc2)CC1	-1.9%
NC(=O)COc1ccc(/C=N/NC(=O)C2CCCN2S(=O)(=O)c2ccc(Cl)cc2)cc1 (stereo not given)	17.1%
Cn1c2c(c(=O)n(C)c1=O)[C@@H]1c3c(ccc4ccccc34)OC[C@@H]1CO2	-9%
O=C(Nc1ccc(-c2nnc(-c3ccccc3)o2)cc1)c1ccc(Br)o1	-17.2%
COc1ccc(C2C(C(C)=O)=C(O)C(=O)N2c2nccs2)cc1 (stereo not given)	12.3%
Cc1ccc(SCC(=O)c2cc(C)c(OC(=S)N(C)C)c(C)c2)cc1	8.8%
Cc1nnc(SCc2nc3ccccc3nc2C)s1	-5.5%
CCCN(Cc1cc2cccc(C)c2[nH]c1=O)S(C)(=O)=O	-13.9%
CCOC(=O)Cc1csc(NC(=O)CSc2nnc(-c3cccnc3)n2Cc2ccco2)n1	15.6%
CCC(C)(C)n1nnnc1CN1CCN(c2nc3ccc(C)cc3cc2C#N)CC1	3.1%
Cc1ccc(F)cc1NC(=O)c1cccc(N(C)C)c1	-5.6%
CC(=O)c1cccc(NC(=O)C2CCCN2S(=O)(=O)c2cccc3nsnc23)c1 (stereo not given)	-0.5%
Cc1cccc(N2CCN(S(=O)(=O)c3ccc4[nH]c(=O)c(=O)[nH]c4c3)CC2C)c1 (stereo not given)	3.1%
CS(=O)(=O)c1sc2nc(-c3ccccc3)cc(-c3ccccc3)c2c1N	-20.3%
COc1ccc(C(=O)Nc2nc(-c3ccc(S(=O)(=O)N4CCOCC4)cc3)cs2)cc1	-4.5%
Oc1ccccc1/C=N/n1c(-c2cccs2)n[nH]c1=S	-7.1%
CCN(CC)c1ccc(/C=N/Nc2nc(C)cc(=O)[nH]2)cc1	11.9%
O=S(=O)(c1cccc(S(=O)(=O)N2CCC(n3nnc4ccccc43)CC2)c1)N1CCCCC1	-12.3%
COc1ccccc1NC(=O)C1CCCN(c2cc(C)nc3ncnn23)C1 (stereo not given)	3.1%

SMILES	inhibition
CN(C)c1ccnc(Oc2ccc(F)cc2)c1C#N	-15.3%
Cc1ccc(-c2csc(NC(=O)Cc3cccs3)n2)cc1C	1.5%
FC(F)(F)c1cc(-c2ccco2)nc(NCc2ccc(Cl)cc2)n1	9.6%
Cc1cc2cc(CNC(=O)c3cccs3)ccc2[nH]1	11.4%
COc1ccc(Nc2cc(=O)oc3ccccc23)cc1	88.9% (active)
CCOC(=O)C1(S(=O)(=O)c2ccccc2)CCN(Cc2ccccc2)CC1	-5.9%
CCOC(=O)c1ccc(NC(=O)CS(=O)(=O)c2cn(CC)c3ccccc23)cc1	7%
C/C(=C\C(=O)c1cccnc1)Nc1ccc(C)c(C)c1	89.1% (active)
CCOc1ccccc1N=C1NC(=O)CS1	-6.9%
C/C(=C\C(=O)c1ccccc1)Nc1cccc(O)c1	-2.3%
Cc1cc2cc3c(cc2nc1SCC(=O)Nc1c(C)cccc1C)CCC3	6%
CC(C)C(=O)N1CCN(c2nc(-c3ccccc3)c3c(c2C#N)CC(C)(C)OC3)CC1	36.7% (active)
O=C(Cn1ccc([N+](=O)[O-])n1)NCc1cccs1	7.9%
O=C(Nc1ccn(Cc2ccccc2F)n1)c1ccc(COc2ccc(Cl)cc2Cl)o1	4.3%
COC(=O)c1cc2nc(-c3ccccc3)cc(C(F)(F)F)n2n1	-20.1%
CC1(C)Cc2c(C#N)c(SCc3nc4ccccc4[nH]3)nc(N3CCOCC3)c2CO1	7.1%
O=[N+]([O-])c1ccc(NCCCN2CCOCC2)c(Cl)c1	-2.6%
Cc1ccc(C2(C(F)(F)F)N=C3Sc4cc(C)cc(C)c4N3C(=O)N2)cc1 (stereo not given)	7.1%
Cc1ccc(-c2nc3ccccc3[nH]2)cc1N	4.2%
S=c1nccc(-c2cc(Cl)sc2Cl)[nH]1	2%
O=C(CN1CCSCC1)N/N=C/c1ccc(F)cc1	-11.6%
Cc1cc(NC(=O)CS(=O)(=O)c2cn(C)c3ccccc23)no1	28.9%
CC1CC(C)CN(S(=O)(=O)c2cccc(C(=O)N3C(=O)c4cccc(N)c4C3=O)c2)C1 (stereo not given)	-20.1%
CCOc1ccc(NC(=O)CCS(=O)(=O)c2ccc3c(c2)CCCN3C(=O)CC)cc1	0.8%

SMILES	inhibition
CN(CC#CCC(c1ccccc1)c1ccccc1)C(C)(C)C	5.2%
CCC(=O)Nc1cccc(NC(=O)c2cccnc2)c1	7.8%
O=C(O)c1cccnc1NC1CCCC1	-5.2%
CCN(CC)S(=O)(=O)c1ccc2c3c(cccc13)C(=O)S2	8.1%
CC(C)(C)Cc1nnc(NC(=O)c2cc(-c3ccccc3)nc3ccccc23)s1	-0.7%
COc1ccc(/C=N\NC(=O)c2sc(N)nc2C)cc1OC	-10.1%
COC(=O)c1cc(OC)c(OC)cc1NC(=O)CSc1ccc(C)cc1	-25%
Cc1cc(NC(=O)CSc2nc(C(C)C)nc3sc4c(c23)CCC(C)C4)no1 (stereo not given)	18.6%
c1ccc(Nc2nc(N3CCOCC3)c3ccccc3n2)cc1	-8.6%
Cc1nc([N+](=O)[O-])nn1C12CC3CC(CC(Br)(C3)C1)C2	11.3%
Cc1cccc2c(=O)n3c(nc12)CCCCC3	13.3%
COC(=O)C(NC(=O)c1ccc(OC)cc1)(Nc1ncc(S(=O)(=O)c2ccc([N+](=O)[O-])cc2)s1)C(F)(F)F (stereo not given)	-3.1%
CCNC(=O)c1sccc1-n1cccc1	32%
Nc1cc(=O)nc(SCc2ccccc2)n1Cc1ccco1	95% (active)
Cc1cc(C)c2c(-n3cccc3)c(NC(=O)OCc3ccccc3)sc2n1	25.4%
COC(=O)C1=C(C(=O)c2ccc(C)cc2)C(c2ccccc2)n2nnnc2N1 (stereo not given)	5.8%
Cc1ccc(-c2nn(C(C)(C)C)c3ncnc(N)c23)cc1	40.8% (active)
Cc1ccc(C2C(C#N)C(C#N)N3CCCN23)cc1 (stereo not given)	-8%
COc1ccccc1CNC(=O)c1ccc(SC)cc1OC	18.6%
COc1ccc(CCN(Cc2cc3cccc(C)c3[nH]c2=O)C(=O)N2CCCC2)cc1OC	91.4% (active)
O=C(c1ccc2c(c1)OCCO2)C1CCN(S(=O)(=O)c2cccc(F)c2)CC1	-12.7%
Cc1ccc(F)cc1NC(=O)c1ccc2c(c1)OCO2	96.8% (active)
O=c1c([N+](=O)[O-])cc(C(F)(F)F)cn1Cc1cccc(Cl)c1	3.2%
